Screening data (PubChem)
Hits are enriched below; roughly 0.5% of the tested compounds scored in any of these assays.
CCT modulator: modulators of cytosolic chaperonin (CCT/TRiC) activity; purified chaperonin ATPase assay, HTRF ADP detection, 30 min; activity change, % (concentration not given with the values), hits read low; hit rate 0.3% among 360,000; in the data active = activity change below about -30%; also: % is scaled to controls: 0 for no effect and ±100 for the full control effect
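Nucleotide hydrolysis assay: TRiC at 20–40 nM final (set by batch activity) with 10 uM ATP, 30 min at 37 °C, in presence of 76 uM compound. Detection by competitive ADP HTRF, 30 min ambient.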
Mm-Cpn inhibitor: blocks the Methanococcus maripaludis chaperonin Mm-Cpn; purified Mm-Cpn ATPase, ADP Transcreener TR-FRET; Potency, µM (highest dose often 76.9 µM), for inactives: at the top dose activity, negative = inhibition, usual class: inhibitors; hit rate 0.031% among 330,000; AID 504842; also: potency is read from the fitted curve at half-maximal effect; % is scaled to controls: 0 for no effect and ±100 for the full control effect; nearly all actives have a fitted effect of over 80% in size
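25 nM Mm-CPN + cpd, 10 min 37°C; + 10 uM ATP, 30 min 37°C; buffer 30 mM Tris pH 7.4, 100 mM KCl, 5 mM MgCl2, 1 mM DTT; Transcreener ADP HTRF detection 30 min RT.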
B2AR arrestin: recruits beta-arrestin to the human beta2-adrenergic receptor; P07550; beta-arrestin recruitment to beta2AR, cell-based reporter; Potency, µM (top dose mostly 46.1 µM), for inactives: top-dose activation, hits mostly activators; hit rate 0.02% among 330,000; AID 492947;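 also: potency is read from the fitted curve at half-maximal effect; 0% = DMSO controls and full agonism = EC100 isoproterenol or metaproterenol; nearly all actives have a fitted effect of over 65% in size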
Target sequence (P07550 whole entry, looked up): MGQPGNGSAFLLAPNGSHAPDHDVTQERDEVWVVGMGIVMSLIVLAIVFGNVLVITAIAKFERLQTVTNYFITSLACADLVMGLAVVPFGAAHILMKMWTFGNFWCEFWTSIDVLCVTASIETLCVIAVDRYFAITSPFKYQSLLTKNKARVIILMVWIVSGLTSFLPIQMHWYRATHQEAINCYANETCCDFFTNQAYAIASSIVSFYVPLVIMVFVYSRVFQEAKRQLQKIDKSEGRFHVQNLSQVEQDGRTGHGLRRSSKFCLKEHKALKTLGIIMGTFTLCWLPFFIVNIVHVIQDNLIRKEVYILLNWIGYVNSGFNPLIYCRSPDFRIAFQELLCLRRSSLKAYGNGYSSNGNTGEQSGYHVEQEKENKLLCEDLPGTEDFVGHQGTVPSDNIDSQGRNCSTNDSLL
TCR activator: activators of T cell receptors. primary human leukocytes, anti-CD3, IL-2 HTRF, 48 h. Potency, µM (top dose mostly 9.22 µM), inactives show top-dose activation of IL-2 secretion, actives largely listed as activators. 330,000 tested, under 10 active; also: % of control where 0% means no effect
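TCR engagement came from a-CD3 beads alone, with compounds added to primary human leukocytes for 48 hr. Secreted IL-2 bridged europium cryptate- and d2-labelled anti-IL-2 antibodies, giving FRET emission at 665nm after 320nm excitation.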
TSHR antagonist: human thyrotropin receptor antagonism; hit rate 0.2% among 330,000; AID 504810; TSHR-expressing cells, TSH-stimulated cAMP HTRF, 2 h; stronger effect = lower value; activity change, negative = inhibition, % at 11.5 µM;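 active = activity change below a set negative limit, meaning inhibition stronger than a set level, cut at about -70% in these data; inconclusive = activity change between two set negative limits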; also: % is scaled to controls: 0 for no effect and ±100 for the full control effect
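Competitive HTRF cAMP read-out (cryptate anti-cAMP antibody, cAMP-d2; 30 min, room temperature) in freshly harvested TSHR cells. Compounds added before TSH at EC80 (4nM final), followed by 2 hours' incubation at 37 deg C.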
Starred values were filed as active, the others as inactive; [ ] = dose if it differs, or a comment. Unless noted, calls follow the shape of the dose curve; as a rule, active = well fitted curve in the direction sought with a large enough effect; inconclusive = small, poorly fitted or top-dose-only effect, or another doubt; inactive = no such curve, though single readings can be large; an effect the other way counts as inactive or inconclusive.

For COc1ccc(CN2Cc3cc(-c4cccc(F)c4)ccc3-n3nncc3C2)cc1 the results were CCT modulator 1.
`COc1ccc(N2C(=O)CC(N3CC=C(c4ccccc4)CC3)C2=O)cc1` (centres undefined) gave CCT modulator -61*, Mm-Cpn inhibitor -2%, B2AR arrestin 0%, TCR activator -5% and TSHR antagonist -7.
Screening C[C@H]1O[C@@H](OC2CC[C@]3(C=O)[C@H]4CC[C@]5(C)[C@@H](C6=CC(=O)OC6)CC[C@]5(O)[C@@H]4CC[C@]3(O)C2)CC2OC(C)(C)OC21 (some centres undefined) returned CCT modulator -3, Mm-Cpn inhibitor 0%, B2AR arrestin 0%, TCR activator 1% and TSHR antagonist -74*.
`CCCCN=C[C@]12CCC(O)CC1(O)CCC1[C@@H]2CC[C@]2(C)[C@H](C3C=CC(=O)O3)CCC12O` (some centres undefined) gave CCT modulator 1, Mm-Cpn inhibitor 2%, B2AR arrestin 0%, TCR activator 4% and TSHR antagonist -70*.
Screening COc1ccccc1NC(=O)c1cn(CCC#N)nc1-c1ccc(F)cc1 returned CCT modulator 0, Mm-Cpn inhibitor 0%, B2AR arrestin 0%, TCR activator 3% and TSHR antagonist -6.
Screening CCCCn1c(NS(=O)(=O)c2ccccc2)c(C(=O)OCC)c2nc3ccccc3nc21 returned CCT modulator -2, Mm-Cpn inhibitor 45µM*, B2AR arrestin 0%, TCR activator -1%[46.1 µM] and TSHR antagonist 40.
O=C1NC(=O)C(=Cc2ccc(OCC(=O)N3CCOCC3)cc2)C(=O)N1 was read as CCT modulator -8, Mm-Cpn inhibitor -1%, B2AR arrestin 0%, TCR activator 1%[46.1 µM] and TSHR antagonist -2.
Screening C[C@]12CC[C@H](O)CC1=CCC1C2CC[C@@]2(C)C1CC[C@@H]2OCc1ccccc1 (some centres undefined) returned CCT modulator -32*, Mm-Cpn inhibitor -7%, B2AR arrestin -1%, TCR activator 5% and TSHR antagonist 2.
Screening C=C1C(O)[C@@H]2O[C@]3(CC[C@H](/C=C/C(C)[C@@H]4CC(C)=CC5(O[C@H](C[C@@](C)(O)C(=O)O)CCC5O)O4)O3)CC[C@H]2O[C@@H]1C(O)CC(C)[C@H]1OC2(CCCCO2)CCC1C (some centres undefined) returned CCT modulator -2, Mm-Cpn inhibitor -2%, B2AR arrestin -2%, TCR activator -2% and TSHR antagonist -78*.
For COc1ccc(OC)c(/C=N/OC(=O)Nc2ccc(Cl)cc2)c1 the results were CCT modulator -4, Mm-Cpn inhibitor 2%, B2AR arrestin 0%, TCR activator 6% and TSHR antagonist 6.
Screening O=C1NC(=O)N(c2ccccc2F)C(=O)/C1=C/c1cn(CC(=O)N2CCOCC2)c2ccccc12 returned CCT modulator -3, Mm-Cpn inhibitor -1%, B2AR arrestin 0%, TCR activator 3% and TSHR antagonist -6.
Cc1ccc(N2C(=O)NC(=O)/C(=C/C=C/c3ccco3)C2=O)cc1 was read as CCT modulator -2, Mm-Cpn inhibitor 0%, B2AR arrestin inconclusive, TCR activator -9%[46.1 µM] and TSHR antagonist -8.
Screening COc1ccc(CN2C(=O)NC(=O)/C(=C/c3ccc(OC)c(OC)c3OC)C2=O)cc1 returned CCT modulator -1, Mm-Cpn inhibitor 3%, B2AR arrestin 0%, TCR activator -1% and TSHR antagonist 13.
`OCC[n+]1c2ccccc2nc2ccc(N3CCOCC3)cc21` gave CCT modulator 1, Mm-Cpn inhibitor inconclusive, B2AR arrestin 0%, TCR activator 4% and TSHR antagonist -71*.
Screening CN(C)c1ccc(-[n+]2c(-c3ccccc3)cc(-c3ccccc3)cc2-c2ccccc2)cc1 returned CCT modulator 0, Mm-Cpn inhibitor 2%, B2AR arrestin -1%, TCR activator 4% and TSHR antagonist -40.
Screening CCCN1C2CCCC1CC(NC(C)=O)C2 (centres undefined) returned CCT modulator -33*, Mm-Cpn inhibitor 1%, B2AR arrestin 0%, TCR activator 5% and TSHR antagonist -5.
